These results are taken from paper PMC7862700, “An all-to-all approach to the identification of sequence-specific readers for epigenetic DNA modifications on cytosine”.

Holding throughout (assay): DAPPL (digital affinity profiling via proximity ligation, sequencing); 10 mM Tris-HCl pH 7.5, 50 mM NaCl, 1 mM DTT, 4% glycerol, room temperature, 30 min; GST-TFs on glutathione beads, 16-mer random dsDNA library, 0.1% formaldehyde crosslink after washing; high values mean tight binding
Assay [1] addresses T1, FEV (Homo sapiens, UniProt Q99581 1-238).
T1 sequence: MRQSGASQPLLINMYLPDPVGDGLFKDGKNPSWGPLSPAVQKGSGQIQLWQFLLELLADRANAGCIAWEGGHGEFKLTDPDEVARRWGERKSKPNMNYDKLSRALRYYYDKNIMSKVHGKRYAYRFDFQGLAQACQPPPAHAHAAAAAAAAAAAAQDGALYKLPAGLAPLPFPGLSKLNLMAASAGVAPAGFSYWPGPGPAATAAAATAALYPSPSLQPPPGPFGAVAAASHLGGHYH
The settings on record: protein: recombinant; tags: N-terminal GST; dsDNA, one strand shown. The method, boiled down: (§1)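 In yeast, human transcription factors were expressed with a GST fusion, then pulled down on glutathione beads and given DNA barcodes. Pooled with a tag-only sample, they were exposed to 200 nmole of a 16-mer random double-stranded DNA library (Tris/NaCl/DTT/glycerol buffer, room temperature, 30 min), washed, crosslinked with 0.1% formaldehyde, proximity-ligated using BsaI/T4 ligase for 1 h at 37 °C, PCR-amplified and read on an Illumina NextSeq500. Each hexamer's frequency of reads for a factor, divided by the matching frequency for the tag-only sample, gives the binding signal.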

For assay [2], the target named is ETV5 (Homo sapiens, UniProt P41161 1-510). The settings on record: protein: recombinant; tags: N-terminal GST; dsDNA, one strand shown. In outline: as §1
ETV5, sequence (P41161 whole entry): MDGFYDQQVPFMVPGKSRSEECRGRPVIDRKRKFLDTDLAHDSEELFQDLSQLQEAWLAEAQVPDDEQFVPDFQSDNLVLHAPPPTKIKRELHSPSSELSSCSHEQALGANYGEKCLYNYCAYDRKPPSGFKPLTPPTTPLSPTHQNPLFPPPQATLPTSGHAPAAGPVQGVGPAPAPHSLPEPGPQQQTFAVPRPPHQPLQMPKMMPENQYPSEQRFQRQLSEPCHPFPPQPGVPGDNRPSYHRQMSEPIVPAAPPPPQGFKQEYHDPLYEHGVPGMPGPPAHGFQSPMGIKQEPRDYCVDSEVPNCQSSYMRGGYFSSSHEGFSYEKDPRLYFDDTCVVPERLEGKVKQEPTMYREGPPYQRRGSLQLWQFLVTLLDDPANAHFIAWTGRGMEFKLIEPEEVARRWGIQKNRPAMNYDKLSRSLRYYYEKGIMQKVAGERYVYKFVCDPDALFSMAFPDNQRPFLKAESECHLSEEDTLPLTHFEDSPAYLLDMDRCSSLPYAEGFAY
Assay [3] deals with HSF1 (Homo sapiens, UniProt Q00613 1-529). The following applies: protein: recombinant; tags: N-terminal GST; chain copies: 3; dsDNA, one strand shown. The method, boiled down:
as §1

For assay [4], the target named is T2, SPIC (Homo sapiens, UniProt Q8N5J4 1-248).
T2 sequence: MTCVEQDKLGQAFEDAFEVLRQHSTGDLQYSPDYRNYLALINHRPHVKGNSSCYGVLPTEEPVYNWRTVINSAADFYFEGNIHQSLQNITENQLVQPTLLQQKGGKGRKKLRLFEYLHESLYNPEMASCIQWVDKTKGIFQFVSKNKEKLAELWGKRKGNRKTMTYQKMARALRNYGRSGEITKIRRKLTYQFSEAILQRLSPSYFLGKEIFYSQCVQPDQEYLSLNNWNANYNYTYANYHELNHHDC
The following applies: protein: recombinant; tags: N-terminal GST; dsDNA, one strand shown. The method, boiled down:
as §1

Assay [5] addresses ELF4 (Homo sapiens, UniProt Q99607 1-663). The following applies: protein: recombinant; tags: N-terminal GST; dsDNA, one strand shown. In outline:
as §1

Assay [6] deals with T3, ELK4 (Homo sapiens, UniProt P28324-2 1-405).
T3 sequence: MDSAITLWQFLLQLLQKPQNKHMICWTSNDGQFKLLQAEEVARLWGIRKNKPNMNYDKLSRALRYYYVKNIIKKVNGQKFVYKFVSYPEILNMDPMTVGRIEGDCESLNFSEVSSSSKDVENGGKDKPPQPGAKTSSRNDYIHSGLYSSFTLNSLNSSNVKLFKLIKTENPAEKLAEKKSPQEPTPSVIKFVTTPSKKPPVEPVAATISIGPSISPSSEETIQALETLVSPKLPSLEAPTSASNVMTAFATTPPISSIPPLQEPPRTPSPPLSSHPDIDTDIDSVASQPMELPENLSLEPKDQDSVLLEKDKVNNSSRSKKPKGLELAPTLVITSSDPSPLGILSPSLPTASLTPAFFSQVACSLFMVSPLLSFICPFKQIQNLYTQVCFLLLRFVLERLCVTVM
The following applies: protein: recombinant; tags: N-terminal GST; dsDNA, one strand shown. In outline:
as §1

The target in assay [7] is T4, ETV2 (Homo sapiens, UniProt O00321 1-342).
T4 sequence: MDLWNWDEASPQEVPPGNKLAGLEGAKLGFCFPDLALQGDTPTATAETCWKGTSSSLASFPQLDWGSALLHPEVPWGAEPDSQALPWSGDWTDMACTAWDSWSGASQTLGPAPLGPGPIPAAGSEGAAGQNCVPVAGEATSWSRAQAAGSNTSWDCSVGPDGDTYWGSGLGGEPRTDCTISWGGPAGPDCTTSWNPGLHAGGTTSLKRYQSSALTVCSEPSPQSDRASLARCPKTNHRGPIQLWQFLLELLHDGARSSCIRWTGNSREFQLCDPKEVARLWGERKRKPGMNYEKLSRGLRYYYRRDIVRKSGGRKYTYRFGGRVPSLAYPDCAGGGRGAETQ
The following applies: protein: recombinant; tags: N-terminal GST; dsDNA, one strand shown. The method, boiled down:
as §1

The target in assay [8] is T5, ELF3 (Homo sapiens, UniProt P78545 1-371).
T5 sequence: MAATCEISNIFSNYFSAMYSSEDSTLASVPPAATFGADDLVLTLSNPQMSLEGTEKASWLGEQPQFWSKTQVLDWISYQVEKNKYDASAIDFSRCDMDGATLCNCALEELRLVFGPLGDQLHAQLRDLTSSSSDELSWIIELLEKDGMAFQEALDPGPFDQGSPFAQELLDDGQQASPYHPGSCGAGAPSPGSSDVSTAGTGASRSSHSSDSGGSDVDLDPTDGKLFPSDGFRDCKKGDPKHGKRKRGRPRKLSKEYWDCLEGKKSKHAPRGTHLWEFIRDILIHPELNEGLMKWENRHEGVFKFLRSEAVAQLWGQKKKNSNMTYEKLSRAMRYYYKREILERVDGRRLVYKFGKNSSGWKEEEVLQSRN
The following applies: protein: recombinant; tags: N-terminal GST; dsDNA, one strand shown. In outline: as §1

Assay [9] has as its target CRX (Homo sapiens, UniProt O43186 1-299). The following applies: protein: recombinant; tags: N-terminal GST; dsDNA, one strand shown. In outline:
as §1

In assay [10] the target is ETV1 (Homo sapiens, UniProt P50549 1-477). The settings on record: protein: recombinant; tags: N-terminal GST; dsDNA, one strand shown. The method, boiled down: as §1
ETV1, sequence (P50549 whole entry): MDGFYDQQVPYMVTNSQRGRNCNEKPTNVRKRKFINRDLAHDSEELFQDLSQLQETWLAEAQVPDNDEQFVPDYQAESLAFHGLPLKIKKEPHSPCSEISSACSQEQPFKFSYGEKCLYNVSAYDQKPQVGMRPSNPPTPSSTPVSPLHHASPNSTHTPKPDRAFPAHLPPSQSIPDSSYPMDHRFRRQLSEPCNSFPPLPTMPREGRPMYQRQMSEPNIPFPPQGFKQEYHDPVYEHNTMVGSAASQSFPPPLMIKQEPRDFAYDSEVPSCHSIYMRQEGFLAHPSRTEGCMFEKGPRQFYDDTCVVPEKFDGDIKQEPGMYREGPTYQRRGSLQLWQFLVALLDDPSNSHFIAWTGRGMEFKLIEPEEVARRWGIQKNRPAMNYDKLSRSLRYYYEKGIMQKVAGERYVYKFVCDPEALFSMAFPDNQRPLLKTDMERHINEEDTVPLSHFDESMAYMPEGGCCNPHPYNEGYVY
The target of assay [11] is T6, ERF (Homo sapiens, UniProt P50548 1-548).
T6 sequence: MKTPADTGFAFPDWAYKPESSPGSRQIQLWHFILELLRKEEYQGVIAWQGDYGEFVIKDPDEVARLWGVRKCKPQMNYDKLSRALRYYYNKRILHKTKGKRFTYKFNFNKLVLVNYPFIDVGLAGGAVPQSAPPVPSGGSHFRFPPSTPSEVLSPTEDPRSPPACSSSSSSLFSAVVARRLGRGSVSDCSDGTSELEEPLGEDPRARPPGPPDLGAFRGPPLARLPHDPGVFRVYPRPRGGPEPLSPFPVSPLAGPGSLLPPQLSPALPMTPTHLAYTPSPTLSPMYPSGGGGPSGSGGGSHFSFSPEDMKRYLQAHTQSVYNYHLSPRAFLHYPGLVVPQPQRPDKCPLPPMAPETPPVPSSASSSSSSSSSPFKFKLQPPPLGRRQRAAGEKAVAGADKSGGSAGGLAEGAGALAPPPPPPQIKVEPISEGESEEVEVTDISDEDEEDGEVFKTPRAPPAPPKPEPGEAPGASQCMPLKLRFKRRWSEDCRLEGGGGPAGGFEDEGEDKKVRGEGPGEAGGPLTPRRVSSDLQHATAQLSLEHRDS
The following applies: protein: recombinant; tags: N-terminal GST; dsDNA, one strand shown. In outline: as §1

For assay [12], the target named is T7, ETV3L (Homo sapiens, UniProt Q6ZN32 1-361).
T7 sequence: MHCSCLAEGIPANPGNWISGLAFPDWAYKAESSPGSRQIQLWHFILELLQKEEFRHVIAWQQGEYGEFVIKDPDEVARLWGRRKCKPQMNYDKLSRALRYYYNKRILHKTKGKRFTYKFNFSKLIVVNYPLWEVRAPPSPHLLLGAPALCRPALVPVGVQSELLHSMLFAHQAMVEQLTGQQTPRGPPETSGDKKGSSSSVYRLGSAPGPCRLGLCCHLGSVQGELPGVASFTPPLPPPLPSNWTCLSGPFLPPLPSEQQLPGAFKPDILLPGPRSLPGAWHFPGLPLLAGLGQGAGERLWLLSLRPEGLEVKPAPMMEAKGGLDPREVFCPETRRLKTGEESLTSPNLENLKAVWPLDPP
The following applies: protein: recombinant; tags: N-terminal GST; dsDNA, one strand shown. In outline:
as §1

Assay [13] has as its target T8, ETS2 (Homo sapiens, UniProt P15036 1-469).
T8 sequence: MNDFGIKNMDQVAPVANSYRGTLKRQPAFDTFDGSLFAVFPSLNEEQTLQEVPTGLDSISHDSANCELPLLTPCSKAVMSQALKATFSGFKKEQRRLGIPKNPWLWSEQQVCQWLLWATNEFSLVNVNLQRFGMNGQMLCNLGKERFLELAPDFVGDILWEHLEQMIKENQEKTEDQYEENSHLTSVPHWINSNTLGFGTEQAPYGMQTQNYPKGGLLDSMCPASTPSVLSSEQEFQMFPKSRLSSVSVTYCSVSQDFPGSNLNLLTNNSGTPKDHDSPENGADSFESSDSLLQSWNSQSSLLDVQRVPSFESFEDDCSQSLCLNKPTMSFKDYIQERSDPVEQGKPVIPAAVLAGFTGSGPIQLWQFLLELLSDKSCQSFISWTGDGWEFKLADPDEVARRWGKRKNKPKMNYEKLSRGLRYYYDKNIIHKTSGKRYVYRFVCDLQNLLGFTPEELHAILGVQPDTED
The settings on record: protein: recombinant; tags: N-terminal GST; dsDNA, one strand shown. The method, boiled down: as §1

Assay [14] has as its target T9, SPDEF (Homo sapiens, UniProt O95238 1-335).
T9 sequence: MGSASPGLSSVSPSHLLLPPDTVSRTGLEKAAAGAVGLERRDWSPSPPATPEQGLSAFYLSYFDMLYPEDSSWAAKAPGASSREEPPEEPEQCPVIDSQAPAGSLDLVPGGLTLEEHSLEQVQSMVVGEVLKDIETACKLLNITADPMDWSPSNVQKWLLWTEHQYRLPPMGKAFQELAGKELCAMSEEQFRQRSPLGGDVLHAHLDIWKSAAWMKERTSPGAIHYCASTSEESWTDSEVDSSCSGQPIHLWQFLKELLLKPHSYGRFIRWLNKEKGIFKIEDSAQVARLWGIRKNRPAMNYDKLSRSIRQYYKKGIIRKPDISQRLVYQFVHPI
The settings on record: protein: recombinant; tags: N-terminal GST; dsDNA, one strand shown. In outline: as §1

Assay [15] addresses T10, ETV7 (Homo sapiens, UniProt Q9Y603 1-341).
T10 sequence: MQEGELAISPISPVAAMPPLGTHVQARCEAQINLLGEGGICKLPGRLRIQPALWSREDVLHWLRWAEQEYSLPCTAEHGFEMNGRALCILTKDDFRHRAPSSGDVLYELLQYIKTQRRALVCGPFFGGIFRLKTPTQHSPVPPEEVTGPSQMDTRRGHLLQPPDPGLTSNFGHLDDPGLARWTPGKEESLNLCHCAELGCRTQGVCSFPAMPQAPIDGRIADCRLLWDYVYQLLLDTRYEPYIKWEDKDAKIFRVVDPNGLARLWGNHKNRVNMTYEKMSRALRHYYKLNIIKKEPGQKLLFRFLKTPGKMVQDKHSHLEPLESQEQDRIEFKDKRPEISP
The following applies: protein: recombinant; tags: N-terminal GST; dsDNA, one strand shown. The method, boiled down:
as §1

For assay [16], the target named is T11, ELF5 (Homo sapiens, UniProt Q9UKW6-2 1-255).
T11 sequence: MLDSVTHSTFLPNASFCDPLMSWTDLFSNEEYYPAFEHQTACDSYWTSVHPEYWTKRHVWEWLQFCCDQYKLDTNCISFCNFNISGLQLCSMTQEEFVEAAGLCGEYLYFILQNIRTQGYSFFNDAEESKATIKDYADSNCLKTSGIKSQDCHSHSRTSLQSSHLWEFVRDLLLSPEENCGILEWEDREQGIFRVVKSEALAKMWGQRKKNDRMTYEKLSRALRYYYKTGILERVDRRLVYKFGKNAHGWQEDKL
The settings on record: protein: recombinant; tags: N-terminal GST; dsDNA, one strand shown. In outline:
as §1

Assay [17] deals with T12, ETV3 (Homo sapiens, UniProt P41162-2 1-143).
T12 sequence: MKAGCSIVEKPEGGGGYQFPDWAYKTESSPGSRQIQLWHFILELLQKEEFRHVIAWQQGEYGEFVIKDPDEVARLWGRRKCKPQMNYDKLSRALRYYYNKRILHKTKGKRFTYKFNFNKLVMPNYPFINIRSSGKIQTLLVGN
The following applies: protein: recombinant; tags: N-terminal GST; dsDNA, one strand shown. The method, boiled down: as §1

The target in assay [18] is ETV6 (Homo sapiens, UniProt P41212 1-452). The following applies: protein: recombinant; tags: N-terminal GST; dsDNA, one strand shown. The method, boiled down:
as §1

CRX, sequence (O43186 whole entry): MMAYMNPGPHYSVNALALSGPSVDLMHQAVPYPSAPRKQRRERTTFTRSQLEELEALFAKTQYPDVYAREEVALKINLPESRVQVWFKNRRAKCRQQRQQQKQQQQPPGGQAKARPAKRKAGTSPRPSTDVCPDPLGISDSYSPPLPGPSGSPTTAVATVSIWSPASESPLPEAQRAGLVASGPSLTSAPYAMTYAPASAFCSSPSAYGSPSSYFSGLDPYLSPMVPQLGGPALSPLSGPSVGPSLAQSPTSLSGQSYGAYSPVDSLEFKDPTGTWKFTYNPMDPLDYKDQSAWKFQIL
ELF4, sequence (Q99607 whole entry): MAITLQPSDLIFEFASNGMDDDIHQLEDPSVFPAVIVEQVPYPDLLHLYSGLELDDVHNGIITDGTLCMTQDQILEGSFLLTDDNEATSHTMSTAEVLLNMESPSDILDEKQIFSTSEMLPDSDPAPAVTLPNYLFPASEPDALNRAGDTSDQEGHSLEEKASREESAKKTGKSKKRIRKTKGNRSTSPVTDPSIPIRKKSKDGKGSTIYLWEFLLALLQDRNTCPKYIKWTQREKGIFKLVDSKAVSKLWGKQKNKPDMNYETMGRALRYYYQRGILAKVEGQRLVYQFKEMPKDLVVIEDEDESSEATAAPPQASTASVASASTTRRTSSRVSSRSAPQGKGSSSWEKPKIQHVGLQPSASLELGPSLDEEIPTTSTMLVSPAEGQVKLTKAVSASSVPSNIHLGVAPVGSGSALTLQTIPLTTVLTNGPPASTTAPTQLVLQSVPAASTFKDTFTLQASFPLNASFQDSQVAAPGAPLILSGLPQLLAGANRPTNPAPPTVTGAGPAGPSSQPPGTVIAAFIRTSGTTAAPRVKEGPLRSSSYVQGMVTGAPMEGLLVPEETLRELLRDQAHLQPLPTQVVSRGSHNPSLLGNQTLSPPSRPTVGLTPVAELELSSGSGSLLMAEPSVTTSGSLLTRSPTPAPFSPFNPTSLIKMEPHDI
ETV6, sequence (P41212 whole entry): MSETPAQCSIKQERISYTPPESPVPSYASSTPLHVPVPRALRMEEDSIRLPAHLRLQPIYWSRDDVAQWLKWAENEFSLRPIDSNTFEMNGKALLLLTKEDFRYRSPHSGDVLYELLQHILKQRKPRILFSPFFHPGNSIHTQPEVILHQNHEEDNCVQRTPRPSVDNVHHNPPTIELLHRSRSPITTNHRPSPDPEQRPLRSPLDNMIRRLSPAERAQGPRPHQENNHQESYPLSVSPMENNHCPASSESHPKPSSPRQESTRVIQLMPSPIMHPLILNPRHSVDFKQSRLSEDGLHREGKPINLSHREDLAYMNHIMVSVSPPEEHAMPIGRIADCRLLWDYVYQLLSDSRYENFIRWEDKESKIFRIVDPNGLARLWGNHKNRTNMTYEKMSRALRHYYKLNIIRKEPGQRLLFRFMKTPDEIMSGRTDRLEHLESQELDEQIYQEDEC
HSF1, sequence (Q00613 whole entry): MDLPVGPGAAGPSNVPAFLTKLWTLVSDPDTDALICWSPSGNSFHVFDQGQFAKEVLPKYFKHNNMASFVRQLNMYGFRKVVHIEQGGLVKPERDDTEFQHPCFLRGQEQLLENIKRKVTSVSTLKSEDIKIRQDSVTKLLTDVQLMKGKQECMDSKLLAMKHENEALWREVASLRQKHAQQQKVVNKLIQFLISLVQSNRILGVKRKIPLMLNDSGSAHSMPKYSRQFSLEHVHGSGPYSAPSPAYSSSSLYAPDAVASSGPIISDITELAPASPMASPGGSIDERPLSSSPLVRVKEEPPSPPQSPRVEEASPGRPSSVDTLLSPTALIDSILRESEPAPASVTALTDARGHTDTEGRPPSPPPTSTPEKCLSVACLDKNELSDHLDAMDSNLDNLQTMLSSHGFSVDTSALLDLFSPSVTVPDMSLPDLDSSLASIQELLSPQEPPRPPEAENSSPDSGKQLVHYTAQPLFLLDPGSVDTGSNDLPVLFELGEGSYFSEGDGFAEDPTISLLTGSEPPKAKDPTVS

On to GCTCCA, for which the binding signal in [1] is 1.22 fold enrichment (6-mer frequency, TF over GST control); in assay [2], 1.23 fold enrichment (6-mer frequency, TF over GST control); in assay [3], 1.16 fold enrichment (6-mer frequency, TF over GST control); in assay [4], 1.08 fold enrichment (6-mer frequency, TF over GST control); in [5], 1.22 fold enrichment (6-mer frequency, TF over GST control); in assay [6], 1.24 fold enrichment (6-mer frequency, TF over GST control). For the same sequence, the binding signal is 1.29 fold enrichment (6-mer frequency, TF over GST control) in [7]; 1.21 fold enrichment (6-mer frequency, TF over GST control) in assay [8]; 1.01 fold enrichment (6-mer frequency, TF over GST control) in [9]; 1.12 fold enrichment (6-mer frequency, TF over GST control) in assay [10]; 1.26 fold enrichment (6-mer frequency, TF over GST control) in assay [11]; 1.26 fold enrichment (6-mer frequency, TF over GST control) in assay [12]. The binding signal in [13] was 1.21 fold enrichment (6-mer frequency, TF over GST control); in assay [14], 1.19 fold enrichment (6-mer frequency, TF over GST control); in assay [15], 1.19 fold enrichment (6-mer frequency, TF over GST control); in assay [16], 1.09 fold enrichment (6-mer frequency, TF over GST control); in assay [17], 1.14 fold enrichment (6-mer frequency, TF over GST control); in assay [18], 1.1 fold enrichment (6-mer frequency, TF over GST control).
